Source: PubChem BioAssay (National Center for Advancing Translational Sciences (NCATS))
This is a sample that favours compounds with a hit; in the whole collection about 10% have one here.
NPR1 antag: antagonists of human natriuretic peptide receptor Npr1; P16066; HEK293 hNpr1 GloSensor cGMP, ANP-stimulated luminescence; Potency, µM (titrated, usually from 46.3 µM), inactives show at the top dose activity change, negative = inhibition, hits mostly inhibitors; actives 1.6% (n = 76,000); AID 1347048; calls by dose curve; further: nearly all actives have a fitted effect of over 60% in size
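HEK293 cells stably expressing human Npr1 and cGMP GloSensor pGS-40F, loaded 2 h with 2% GloSensor reagent, given compound 30 min at room temperature. Luminescence read before and 20 min after 0.1 nM hNppA.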
HEK cytotox: kills HEK 293 cells | actives 6.6% (n = 94,000) | AID 1345083 | HEK 293 viability, ATP luminescence (CellTiter-Glo), 48-72 h | Potency, µM (highest dose often 115 µM), for the others: top-dose activity change, negative = cytotoxicity, most hits filed as inhibitors; further: nearly all actives have a fitted effect of over 60% in size
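HEK 293 seeded at 250 cells/well receive compound via pintool. After 48 or 72 hr at 37 degree Celsius, 5% CO2 and 95% humidity, CellTiter-Glo is dispensed and luminescence read following 10 min at room temperature.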
GPT2 inhibitor: blocks human glutamate pyruvate transaminase 2 | Q8TD30 | Recombinant GPT2, coupled pyruvate oxidase/HRP Amplex Red fluorescence | Potency, µM (titrated, usually from 57.7 µM), for inactives: at the top dose activity change, negative = inhibition, usual class: inhibitors | actives 0.25% (n = 100,000) | AID 1671188; further: nearly all actives have a fitted effect of over 60% in size
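Inhibition is scored from Amplex Red fluorescence generated when pyruvate oxidase and HRP act on pyruvate released by GPT2. Reactions contain 10ng/uL enzyme, 250uM a-KG and 2mM L-alanine and run 30 min at room temperature.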
FLuc inh: Photinus pyralis luciferase inhibition; actives 2.5% (n = 76,000); P08659; purified P. pyralis luciferase, luminescence, biochemical; Potency, µM (top dose mostly 115 µM), usual class: inhibitors; AID 1347043; further: nearly all actives have a fitted effect of over 65% in size
Target sequence (P08659 whole entry, looked up): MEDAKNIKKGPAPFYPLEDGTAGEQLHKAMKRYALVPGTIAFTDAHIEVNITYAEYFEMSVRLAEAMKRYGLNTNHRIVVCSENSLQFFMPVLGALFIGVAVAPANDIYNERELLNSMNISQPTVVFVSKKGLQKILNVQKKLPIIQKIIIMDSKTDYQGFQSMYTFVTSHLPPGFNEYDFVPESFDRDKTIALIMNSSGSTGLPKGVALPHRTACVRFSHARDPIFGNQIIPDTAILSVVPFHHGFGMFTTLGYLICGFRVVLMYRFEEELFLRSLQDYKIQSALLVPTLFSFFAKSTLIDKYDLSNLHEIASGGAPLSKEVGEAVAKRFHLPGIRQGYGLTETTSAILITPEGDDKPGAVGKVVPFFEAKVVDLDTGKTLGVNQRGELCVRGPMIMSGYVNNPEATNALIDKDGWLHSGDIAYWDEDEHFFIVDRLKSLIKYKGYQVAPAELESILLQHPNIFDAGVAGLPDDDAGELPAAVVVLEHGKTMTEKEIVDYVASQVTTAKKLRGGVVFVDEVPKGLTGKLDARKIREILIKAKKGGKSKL
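Cell-free enzyme assay, 10nM P. pyralis luciferase, luciferin and ATP each at 10uM. Inhibition profiled over a 6-point titration, read as luminescence.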
NIH3T3 tox: NIH 3T3 cell cytotoxicity | actives 4.3% (n = 94,000) | NIH 3T3 viability, CellTiter-Glo ATP luminescence, 48-72 h | AID 1345082 | Potency, µM (series often up to 96.7 µM), without a hit: at the top dose activity change, negative = cytotoxicity, hits mostly inhibitors; further: nearly all actives have a fitted effect of over 55% in size
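Cytotoxicity is measured as loss of cellular ATP: NIH 3T3 cells (400/well) are exposed to compound for 48 or 72 hr at 37 °C, then CellTiter-Glo luminescence is imaged after 10 min at room temperature.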
* marks the source's active call; other numbers are inactive results; i = inactive; u = inconclusive; x = no result shown; ! = not active in a repeat; [ ] = dose if it differs, or a comment. Unless noted, the call rests on the fitted dose curve; in most records, active means well fitted curve in the direction sought with a large enough effect; inconclusive means small, poorly fitted or top-dose-only effect, or another doubt; inactive means no such curve, though single readings can be large; an effect the other way counts as inactive or inconclusive. On the % scale 0 is the no-effect control and ±100 the full control effect; potency means the concentration at half of the fitted maximal effect.

SMILES	NPR1 antag	HEK cytotox	GPT2 inhibitor	FLuc inh	NIH3T3 tox
Cc1ccc(C(=O)N2CCN(c3ccc4ncc(-c5cccc(C(F)(F)F)c5)n4n3)CC2)cc1	x	-6%	x	x	-30%
COc1ccc(-c2ccnc3nc(Cc4ccc(F)cc4)nn23)c(F)c1	-14%	25µM*	i	i	u
CC(C)(C)OC(=O)N1CC(Nc2ccc(Oc3ccccc3)cc2)C1	x	89µM*	i	x	u
COc1ccccc1Cn1c(=O)c(C(=O)N2CCN(C(=O)c3ccc(Cl)nc3)CC2)nc2cccnc21	x	-2%	i	x	-27%
O=C(NCc1ccccc1F)c1ccc2c(c1)CN(Cc1ccc3c(c1)CCO3)CCO2	-15%	28µM*	i	i	u
O=C(Cc1cccc(Cl)c1)NC1CCN(Cc2ccc(-c3ccsc3)cc2)C1 (centres undefined)	x	u	x	x	8.9µM*
O=C1NCCOCCCN(C(=O)Nc2ccccc2)[C@H]2CCCC[C@@H]12	-8%	-2%	u	i	-2%
CC(C)OCCCNC(=O)C1CCCN(c2nc3ncccc3o2)C1 (centres undefined)	2%	5%	i	i	-9%
Cc1cc(C)cc(-n2ncc3c2CCCC3NC(=O)CCn2nnnc2C)c1 (centres undefined)	6%	5%	-24%	i	-1%
Cn1cc(CN2CCOC[C@H]2c2ncc(-c3ccc(S(C)(=O)=O)cc3)[nH]2)c2ccccc21	-3%	20µM*	0%	i	35µM*
c1cncc(O[C@H]2COCCN(C3CCC3)C2)c1	1%[70.6 µM]	u	1%[88.5 µM]	i	50µM*
O=C(c1ccoc1)N1CCCN(c2cc(-c3ccc(Cl)cc3)[nH]n2)CC1	-11%	u	-1%	i	u
Cc1nnc(-c2cc(-c3cccc(O)c3)ccn2)n1CCc1ccccc1	-14%[70.6 µM]	u	u	i	100µM*
COC(=O)C1=CN(CC(=O)Nc2cccc(Cl)c2)S(=O)(=O)N=C1C	0%	-5%	3%	i	0%
COc1cc(CNc2nc(-c3c(C)noc3C)cc3cc(CN(C)C)oc23)cc(OC)c1	-2%[70.6 µM]	u	i	i	u
Cc1ccsc1C(=O)NC1CCN(c2cc(-c3ccc(Cl)cc3)[nH]n2)C1 (centres undefined)	-23%	50µM*	-25%	i	u
Cc1nc(-c2c3n(c(=O)n(CC(=O)Nc4ccccc4)c2=O)CCCCC3)no1	0%	3%	-10%	i	-13%
Cc1coc2c1C(=O)C(=O)c1c-2ccc2c(C)cccc12	x	x	2.2µM*!	x	x
CCOc1cc(C)c(CN2CCCC(O)(CN(C)C)C2)cc1C(C)C (centres undefined)	1%	35µM*	i	i	40µM*
COc1ccc(CN2CC3(C2)C(=O)N(Cc2cccc(Cl)c2)C(=O)[C@@H]2C[C@@H](O)CN23)c2ccccc12	-1%	u	u	i	u
O=C1NCC2(CCN([S+](=O)([O-])c3ccccc3)CC2)Oc2ccccc21	10%	-26%	-31%	i	u
CCOCCn1c(=O)[nH]c2cc(C(=O)NCCc3ccc(C)s3)ccc21	4%	u	u	40µM*	-25%
O=C(NCc1ccc2c(c1)OCO2)c1cnc2c(c1)N(C(=O)CCc1ccccc1)CCC2	4%	u	i	i	u
Cc1ccc(NC(=O)N2CCC(CCNC(=O)c3ccco3)CC2)cc1F	5%	-16%	i	i	u
COc1cccc(-c2cc(C3CCN(C(=O)Nc4cc(C)cc(C)c4)CC3)[nH]n2)c1	-19%	40µM*	-3%	i	u
SMILES	NPR1 antag	HEK cytotox	GPT2 inhibitor	FLuc inh	NIH3T3 tox
CN(Cc1ccccn1)Cc1ccccc1C(F)(F)F	19%[70.6 µM]	i	i	i	4%[138 µM]
CC(=O)c1ccc(NC(=O)O[C@@H]2CO[C@H]3[C@@H]2OC[C@@H]3NC(=O)Nc2ccc(Oc3ccccc3)cc2)cc1	u	32µM*	0%	i	u
C[S+](=O)([O-])c1ccc(-c2nnc3n2C(C(=O)N2CCCC2)CC3)cc1 (centres undefined)	x	i	4%	x	1%
COc1cccc(C(=O)N2CCC[C@@H]2C(=O)N2CCCC(c3nc4ccncc4[nH]3)C2)c1 (some centres undefined)	x	-9%	i	x	-18%
O=C1C[C@@H]2CCN(C(=O)Nc3ccccc3)C[C@@H]2CCN1CCc1cnc[nH]1	0%[70.6 µM]	-10%[172 µM]	-29%[88.5 µM]	i	-9%[138 µM]
CCOCc1nc(C2CCCN(C(=O)c3ccc(OC)cc3)C2)no1 (centres undefined)	0%	11%	2%	i	i
O=C(COc1ccc(Cl)cc1)N1CCN(c2cc(-c3ccccc3)[nH]n2)CC1	-27%	89µM*	i	i	u
Cc1c(F)cccc1NC(=O)Nc1cccc(-c2nnc3n2CCCC3)c1	3%	11%	-4%	u	i
COc1ccc(-c2cnc3[nH]cc(CC(=O)NC4CCOCC4)c3c2)cc1	4%[70.6 µM]	u	-4%[88.5 µM]	u	25µM*
CCOc1ccccc1CN1CCC2(CCN(C(=O)Cc3ccc(F)cc3)CC2)Oc2ccccc21	6%	35µM*	i	i	u
CC(C)NC(=O)[C@@H](C)C1CC[C@@]2(C)CC[C@H](NC(=O)c3ccncc3)[C@@H](C)[C@@H]2[C@H]1O (some centres undefined)	14%[70.6 µM]	-3%[172 µM]	i	i	-27%[174 µM]
Cc1nn(-c2ccccc2[N+](=O)[O-])c(C)c1[C@@H]1C=C[C@@H](NCc2ccc(C(C)C)cc2)C1	u	20µM*	i	i	u
CCCS(=O)(=O)NCCc1ncc(C)n1CC1CC1	0%	-20%	-12%	i	-8%
Cc1cc(C)c(CN2CCC(n3cc(C(C)(C)N)nn3)CC2)c(C)c1	7%	u	i	i	79µM*
COc1cccc(CNC(=O)c2ccc3nnc(-c4cccc(C(F)(F)F)c4)n3c2)c1	x	45µM*	i	x	u
Cc1ccc(CN2CCCn3nc(C)c(-c4ccccc4-c4ccccc4)c32)o1	u	u	-13%[88.5 µM]	i	45µM*
COc1ccc(OC)c(-c2noc(Nc3cccc(F)c3)n2)c1	-5%	u	i	i	-12%
OCC1CCN(c2ccc(-c3nc(CCCc4ccccc4)no3)cn2)CC1	13µM*	u	u	u	u
O=C(CCCc1ccccc1)N1CCCC1c1nc(C2CCOCC2)no1 (centres undefined)	-6%	u	i	i	-27%
